According to PMC5540273 (PLoS ONE, 2017):

System: T1, RSK3(Kin.Dom.2-C-terminal)
T1 construct: gene RPS6KA2
Settings: concentration: 1 μM, replicates: in singlicate; n = 1
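Note: KINOMEscan kinase panel screen.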

For O=C(Nc1n[nH]c2nc(-c3ccco3)c(Br)cc12)C1CCN(Cc2ccccc2)C1.O=C(O)[C@H](O)[C@@H](O)C(=O)O (centres unmarked) [SB-742034], which “%Inh” value is on record?
The value was 0%.

For Cn1cnc2c(N)ncnc21 [SKF-97623], which “%Inh” value is on record?
The value was 8%.

COc1ccc(Nc2nccc(-c3ccc(NC(=O)c4cc5cc(F)ccc5[nH]4)cc3)n2)cc1 [GSK1229496] was tested. Which “%Inh” value did it give?
Its value is 0%.

With CNC(=O)c1ccc(C)c(-n2c(C)cc(OCc3ccc(F)cc3F)c(Br)c2=O)c1 as the compound, how does the “%Inh” value read?
The value was 0%.

How did the “%Inh” value turn out when Nc1nccc(-c2c(-c3ccc(F)cc3)ncn2C2CCN(Cc3ccccc3)CC2)n1 [SB-219980] was run?
The value was 5%.

Cc1ccc(NC(=O)Nc2ccccc2)cc1-c1ccc(C(=O)Nc2ccncc2)cc1 [GSK1398471] was tested. Which “%Inh” value did it give?
The value was 7%.

Which “%Inh” value does the source give for Fc1ccc(-c2nc[nH]c2-c2ccncc2)cc1 [SB-217360] here?
Its value is 6%.

For CC(C)c1cc(-c2ccc3c(N)n[nH]c3c2)nc(N)n1 [GSK2250882], which “%Inh” value is on record?
Its value is 5%.

How did the “%Inh” value turn out when Fc1ccc(-c2nc3n(c2-c2ccncc2)CCS3)cc1 [GI98581] was run?
Its value is 11%.

For CCc1ccc(-c2ccc3c(c2)-c2n[nH]cc2S(=O)(=O)N3C)cc1, which “%Inh” value is on record?
The value was 17%.

Which “%Inh” value does the source give for COc1ccc(CSc2nnc(-c3ccc4c(c3)CCO4)o2)cc1 here?
The value was 5%.

Which “%Inh” value does the source give for CSc1ccc(-c2nc3n(c2-c2ccncc2)CCC3)cc1 [SKF-105561] here?
Its value is 35%.

With COc1cccc(NC(=O)Nc2ccc(C)c(-c3ccc(C(=O)Nc4ccncc4)cc3)c2)c1 [GSK1398474] as the compound, how does the “%Inh” value read?
Its value is 19%.

Which “%Inh” value does the source give for O=c1cc(N2CCOCC2)nc2n(Cc3cccc(Cl)c3Cl)c3ccccc3n12 [GSK2299009] here?
Its value is 0%.

For COC(=O)c1cccc(NC(=O)NC2CCN(c3ccnc(Nc4ccc(F)cc4)n3)C2)c1 (centres unmarked) [GSK1379725], which “%Inh” value is on record?
Its value is 0%.

How did the “%Inh” value turn out when O=C(Nc1n[nH]c2nc(-c3cccs3)c(Br)cc12)C1CC1 [SB-735297] was run?
The value was 0%.

Which “%Inh” value does the source give for CC(=O)c1c(C)c2cnc(Nc3ccc(N4CCNCC4)cn3)nc2n(C2CCCC2)c1=O here?
The value was 0%.

With CN1c2ccc(-c3ccc(C(N)=O)cc3)cc2-c2[nH]ncc2S1(=O)=O as the compound, how does the “%Inh” value read?
Its value is 41%.

How did the “%Inh” value turn out when CNc1cc(-c2ccc3c(N)n[nH]c3c2)nc(N)n1 [GSK2224810] was run?
Its value is 0%.

With Cn1cncc1C(=O)NC1CCN(c2ccnc(Nc3ccc(F)cc3)n2)C1 (centres unmarked) [GSK1379717] as the compound, how does the “%Inh” value read?
Its value is 12%.

With Cn1cncc1-c1cc2c(Nc3ccc(OCc4ccccc4)cc3)ncnc2cn1 [GW281179] as the compound, how does the “%Inh” value read?
Its value is 0%.

COc1ccc(-c2coc3ccc(-c4nnc(C)o4)cc23)cc1 was tested. Which “%Inh” value did it give?
Its value is 8%.

With Cc1ccc(NC(=O)Nc2ccc(Cl)cc2)cc1-c1ccc(C(=O)Nc2ccncc2)cc1 [GSK1398472] as the compound, how does the “%Inh” value read?
The value was 0%.

How did the “%Inh” value turn out when CC(=O)c1c(C)c2cnc(Nc3ccn(C)n3)nc2n(C2CCCC2)c1=O was run?
The value was 0%.

For COc1ccc(Nc2nccc(N3CCC(NC(=O)c4cc5ccccc5s4)C3)n2)cc1 (centres unmarked) [GSK1379738], which “%Inh” value is on record?
The value was 0%.

For Cc1nccc(-c2c(-c3ccc(F)cc3)ncn2CCCN2CCOCC2)n1.Cl [SB-282975], which “%Inh” value is on record?
The value was 0%.

CC[C@@H]1CO[C@H](C(=O)Nc2ccccc2)CN1c1cc(-c2ccc3c(N)n[nH]c3c2)nc(NC)n1 [GSK2376236] was tested. Which “%Inh” value did it give?
Its value is 16%.

How did the “%Inh” value turn out when NS(=O)(=O)c1cccc(N/C=C2\C(=O)Nc3ccc(S(=O)(=O)Cc4c(Cl)cccc4Cl)cc32)c1 [GSK398099] was run?
The value was 0%.

Which “%Inh” value does the source give for Nc1cccc(-c2ccc3c(N)n[nH]c3c2)n1 [GSK2192730] here?
The value was 19%.

For CCCCc1nn2ncccc2c1-c1ccnc(NC2CC2)n1 [GW684374], which “%Inh” value is on record?
The value was 0%.

With CNc1nc(-c2ccc3c(N)n[nH]c3c2)cc(N2C[C@@H](C(=O)NC3CCCCC3)OC[C@H]2C)n1 [GSK2375584] as the compound, how does the “%Inh” value read?
Its value is 6%.

Which “%Inh” value does the source give for COc1cccc(C2=C(Nc3cc(Cl)c(O)c(Cl)c3)C(=O)NC2=O)c1 [SB-390767] here?
The value was 0%.

Which “%Inh” value does the source give for COc1ccc(CSc2nnc(-c3ccc4ncsc4c3)o2)cc1C(F)(F)F here?
The value was 0%.

With Cc1c(Cn2c(C)c(C)n3c(=O)cc(N4CCOCC4)nc23)cccc1C(F)(F)F [GSK2328680] as the compound, how does the “%Inh” value read?
The value was 0%.

Which “%Inh” value does the source give for CNc1nc(-c2ccc3c(N)n[nH]c3c2)cc(N2C[C@@H](C(=O)Nc3ccccc3)CC[C@H]2C)n1 [GSK2298859] here?
The value was 3%.

With Cc1ccccc1-c1cc(-c2c[nH]nc2-c2ccccn2)ccn1 [GW680061] as the compound, how does the “%Inh” value read?
Its value is 0%.

Which “%Inh” value does the source give for COc1ccc(Nc2nccc(NCCNC(=O)Nc3cc(C)ccc3C)n2)cc1 [GSK1379899] here?
The value was 0%.

System: T2, RSK4(Kin.Dom.1-N-terminal)
T2 construct: gene RPS6KA6
Settings: concentration: 1 μM, replicates: in singlicate; n = 1

For O=C(Nc1n[nH]c2nc(-c3ccco3)c(Br)cc12)C1CCN(Cc2ccccc2)C1.O=C(O)[C@H](O)[C@@H](O)C(=O)O (centres unmarked) [SB-742034], which “%Inh” value is on record?
Its value is 16%.

For Cn1cnc2c(N)ncnc21 [SKF-97623], which “%Inh” value is on record?
The value was 0%.

With COc1ccc(Nc2nccc(-c3ccc(NC(=O)c4cc5cc(F)ccc5[nH]4)cc3)n2)cc1 [GSK1229496] as the compound, how does the “%Inh” value read?
The value was 20%.

For CNC(=O)c1ccc(C)c(-n2c(C)cc(OCc3ccc(F)cc3F)c(Br)c2=O)c1, which “%Inh” value is on record?
The value was 0%.

How did the “%Inh” value turn out when Nc1nccc(-c2c(-c3ccc(F)cc3)ncn2C2CCN(Cc3ccccc3)CC2)n1 [SB-219980] was run?
The value was 30%.

With Cc1ccc(NC(=O)Nc2ccccc2)cc1-c1ccc(C(=O)Nc2ccncc2)cc1 [GSK1398471] as the compound, how does the “%Inh” value read?
Its value is 0%.

Which “%Inh” value does the source give for Fc1ccc(-c2nc[nH]c2-c2ccncc2)cc1 [SB-217360] here?
The value was 16%.

Which “%Inh” value does the source give for CC(C)c1cc(-c2ccc3c(N)n[nH]c3c2)nc(N)n1 [GSK2250882] here?
The value was 0%.

How did the “%Inh” value turn out when Fc1ccc(-c2nc3n(c2-c2ccncc2)CCS3)cc1 [GI98581] was run?
Its value is 0%.

With CCc1ccc(-c2ccc3c(c2)-c2n[nH]cc2S(=O)(=O)N3C)cc1 as the compound, how does the “%Inh” value read?
The value was 1%.

With COc1ccc(CSc2nnc(-c3ccc4c(c3)CCO4)o2)cc1 as the compound, how does the “%Inh” value read?
The value was 0%.

With CSc1ccc(-c2nc3n(c2-c2ccncc2)CCC3)cc1 [SKF-105561] as the compound, how does the “%Inh” value read?
The value was 8%.

How did the “%Inh” value turn out when COc1cccc(NC(=O)Nc2ccc(C)c(-c3ccc(C(=O)Nc4ccncc4)cc3)c2)c1 [GSK1398474] was run?
Its value is 0%.

For O=c1cc(N2CCOCC2)nc2n(Cc3cccc(Cl)c3Cl)c3ccccc3n12 [GSK2299009], which “%Inh” value is on record?
The value was 0%.

COC(=O)c1cccc(NC(=O)NC2CCN(c3ccnc(Nc4ccc(F)cc4)n3)C2)c1 (centres unmarked) [GSK1379725] was tested. Which “%Inh” value did it give?
The value was 0%.

Which “%Inh” value does the source give for O=C(Nc1n[nH]c2nc(-c3cccs3)c(Br)cc12)C1CC1 [SB-735297] here?
Its value is 98.9%.

Which “%Inh” value does the source give for CC(=O)c1c(C)c2cnc(Nc3ccc(N4CCNCC4)cn3)nc2n(C2CCCC2)c1=O here?
The value was 0%.

How did the “%Inh” value turn out when CN1c2ccc(-c3ccc(C(N)=O)cc3)cc2-c2[nH]ncc2S1(=O)=O was run?
Its value is 0%.

Which “%Inh” value does the source give for CNc1cc(-c2ccc3c(N)n[nH]c3c2)nc(N)n1 [GSK2224810] here?
Its value is 37%.

Cn1cncc1C(=O)NC1CCN(c2ccnc(Nc3ccc(F)cc3)n2)C1 (centres unmarked) [GSK1379717] was tested. Which “%Inh” value did it give?
The value was 0%.

How did the “%Inh” value turn out when Cn1cncc1-c1cc2c(Nc3ccc(OCc4ccccc4)cc3)ncnc2cn1 [GW281179] was run?
The value was 0%.

COc1ccc(-c2coc3ccc(-c4nnc(C)o4)cc23)cc1 was tested. Which “%Inh” value did it give?
The value was 22%.

How did the “%Inh” value turn out when Cc1ccc(NC(=O)Nc2ccc(Cl)cc2)cc1-c1ccc(C(=O)Nc2ccncc2)cc1 [GSK1398472] was run?
The value was 0%.

How did the “%Inh” value turn out when CC(=O)c1c(C)c2cnc(Nc3ccn(C)n3)nc2n(C2CCCC2)c1=O was run?
Its value is 0%.

How did the “%Inh” value turn out when COc1ccc(Nc2nccc(N3CCC(NC(=O)c4cc5ccccc5s4)C3)n2)cc1 (centres unmarked) [GSK1379738] was run?
The value was 0%.

How did the “%Inh” value turn out when Cc1nccc(-c2c(-c3ccc(F)cc3)ncn2CCCN2CCOCC2)n1.Cl [SB-282975] was run?
The value was 22%.

Which “%Inh” value does the source give for CC[C@@H]1CO[C@H](C(=O)Nc2ccccc2)CN1c1cc(-c2ccc3c(N)n[nH]c3c2)nc(NC)n1 [GSK2376236] here?
Its value is 0%.

How did the “%Inh” value turn out when NS(=O)(=O)c1cccc(N/C=C2\C(=O)Nc3ccc(S(=O)(=O)Cc4c(Cl)cccc4Cl)cc32)c1 [GSK398099] was run?
Its value is 0%.

Which “%Inh” value does the source give for Nc1cccc(-c2ccc3c(N)n[nH]c3c2)n1 [GSK2192730] here?
Its value is 0%.

For CCCCc1nn2ncccc2c1-c1ccnc(NC2CC2)n1 [GW684374], which “%Inh” value is on record?
The value was 0%.

CNc1nc(-c2ccc3c(N)n[nH]c3c2)cc(N2C[C@@H](C(=O)NC3CCCCC3)OC[C@H]2C)n1 [GSK2375584] was tested. Which “%Inh” value did it give?
Its value is 0%.

For COc1cccc(C2=C(Nc3cc(Cl)c(O)c(Cl)c3)C(=O)NC2=O)c1 [SB-390767], which “%Inh” value is on record?
Its value is 0%.

With COc1ccc(CSc2nnc(-c3ccc4ncsc4c3)o2)cc1C(F)(F)F as the compound, how does the “%Inh” value read?
The value was 0%.

Which “%Inh” value does the source give for Cc1c(Cn2c(C)c(C)n3c(=O)cc(N4CCOCC4)nc23)cccc1C(F)(F)F [GSK2328680] here?
The value was 0%.

Which “%Inh” value does the source give for CNc1nc(-c2ccc3c(N)n[nH]c3c2)cc(N2C[C@@H](C(=O)Nc3ccccc3)CC[C@H]2C)n1 [GSK2298859] here?
The value was 0%.

With Cc1ccccc1-c1cc(-c2c[nH]nc2-c2ccccn2)ccn1 [GW680061] as the compound, how does the “%Inh” value read?
Its value is 0%.

How did the “%Inh” value turn out when COc1ccc(Nc2nccc(NCCNC(=O)Nc3cc(C)ccc3C)n2)cc1 [GSK1379899] was run?
The value was 0%.
